PLK1 PBD inh – Plk1 polo box domain binding inhibitors, primary screen, biochemical, fluorescence polarization. Serine/threonine-protein kinase PLK1 (Homo sapiens), P53350. Plk1 PBD phosphopeptide binding. inhibition, %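 (tested at about 20 µM)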. 0.13% of 97,000 active; in the data active = inhibition above about 34%, passing the limit was not always enough
EphB4 ephrin blk – EphB4-ephrin-B2 interaction antagonists, primary screen, biochemical, TNYL-RAW peptide probe, fluorescence polarization | Ephrin type-B receptor 4 (Homo sapiens), P54760 | EphB4 LBD / TNYL-RAW-Alexa532 peptide | inhibition, % at 7 µM | 0.15% of 97,000 active | AID 720, 2007;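 active = inhibition above the screen-wide mean inhibition plus 3 SD, cut at about 15% in these data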;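 also: 0% = DMSO wells and 100% = excess unlabeled TNYL-RAW peptide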
PTPN22 act – LYP phosphatase activators, primary screen, biochemical, DiFMUP fluorescence, 2 µM; AID 697, 2007; Tyrosine-protein phosphatase non-receptor type 22 (Homo sapiens), Q9Y2R2; activation, % at 2 µM; recombinant LYP; 0 = plate median, 100 = signal doubled; 0.11% of 96,000 active;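 active = activation at 2 µM above a set limit, the mean plus 5 SD, cut at about 37% in these data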
LYP inh 2 – PTPN22 phosphatase inhibitors, primary screen, biochemical, DiFMUP fluorescence, 2 µM; inhibition, % at 2 µM; AID 640, 2007; recombinant LYP catalytic domain; 0.21% of 96,000 active; Tyrosine-protein phosphatase non-receptor type 22 (Homo sapiens), Q9Y2R2;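 active = inhibition at 2 µM at or above a set limit, the screen mean plus 3 SD, cut at about 24% in these data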;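 also: 0% = DMSO with enzyme and 100% = enzyme fully blocked by orthovanadate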
PLK1 inh – human PLK1 kinase inhibitors, primary screen, biochemical, TR-FRET; Serine/threonine-protein kinase PLK1 (Homo sapiens), P53350; recombinant PLK1 kinase, TR-FRET peptide phosphorylation; inhibition, % at 10 µM; 0.53% of 97,000 active; AID 619, 2007;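 active = inhibition of 50% or more in the single-concentration screen; inactive = inhibition below 50%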;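 also: 0% = DMSO max control and 100% = H-89 dihydrochloride min control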
PLK1 inh conf – PLK1 kinase activity inhibitors, confirmation, biochemical, TR-FRET, duplicate runs; shares compounds with PLK1 inh; recombinant PLK1 kinase, TR-FRET peptide phosphorylation; 20% of 210 active; inhibition, % at 10 µM;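 active = inhibition at or above 50% in each of two repeat confirmation tests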;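 also: 0% = DMSO max control and 100% = H-89 kinase-blocked min control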
Plk1 interf – compound interference with Plk1 assay readout, artefact control for Plk1 kinase inhibitor project, biochemical, TR-FRET, compound added post-reaction; shares compounds with PLK1 inh; inhibition (interference), % at 10 µM; 210 tested, under 10 active;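 active = both duplicate runs show 50% or greater inhibition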;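 also: 0% = DMSO max control and 100% = H-89 min control inhibited reaction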
Starred values were filed as active, the others as inactive. In the library only some 1.2% were active in any assay of this set; here they are far more common.

CC1(C)CC(=O)c2sc(NC(=O)C3CC3)nc2C1 was read as PLK1 PBD inh 5.8, EphB4 ephrin blk 0.5, PLK1 inh 75.0*, PLK1 inh conf -2.7 and Plk1 interf -52.4.
CCO/C(C)=C1\C(=O)Nc2ccccc21 was read as PLK1 PBD inh -19.8, EphB4 ephrin blk 1.5, PTPN22 act 2.9, LYP inh 2 -3.0 and PLK1 inh 18.0.
For Cc1cccc(N(CC(O)CON=C2c3ccccc3-c3ccccc32)S(C)(=O)=O)c1 (stereo unspecified) the results were PLK1 PBD inh -15.7, EphB4 ephrin blk 9.3, PTPN22 act -8.6, LYP inh 2 10.3 and PLK1 inh -9.8.
Screening CCCCSc1nnc(-c2cc(Br)ccc2N)c(=O)[nH]1 returned PLK1 PBD inh -2.7, EphB4 ephrin blk 1.3, PTPN22 act -19.2, LYP inh 2 16.4 and PLK1 inh -15.4.
For Brc1[nH]nc2ccccc12 the results were PLK1 PBD inh 20.1, EphB4 ephrin blk -1.4, PTPN22 act -3.5, LYP inh 2 0.4 and PLK1 inh 9.2.
Screening O=C(COc1ccccc1)Nc1nnc(-c2ccc(Cl)s2)o1 returned PLK1 PBD inh -1.3, EphB4 ephrin blk -1.7, PLK1 inh 72.3*, PLK1 inh conf -7.4 and Plk1 interf -53.7.
Screening Brc1ccc(Oc2nnnn2-c2ccccc2)cc1 returned PLK1 PBD inh 4.9, EphB4 ephrin blk -9.3, PLK1 inh 74.5*, PLK1 inh conf -8.6 and Plk1 interf -45.4.
Cc1cc(C)cc(OCC(O)CN2C(=O)NC(C)(C)C2=O)c1 (stereo unspecified) was read as PLK1 PBD inh 13.1, EphB4 ephrin blk -1.3, PLK1 inh 71.6*, PLK1 inh conf -9.5 and Plk1 interf -59.1.
Screening CCC(C)(C)NC(=O)C(c1ccco1)N(C(=O)CNC(=O)c1cccs1)c1cccnc1 (stereo unspecified) returned PLK1 PBD inh -20.8, EphB4 ephrin blk -6.9, PTPN22 act 1.3, LYP inh 2 -2.0, PLK1 inh 109.0*, PLK1 inh conf -14.1 and Plk1 interf -61.9.
Screening Cc1ccc(C(=O)NNC(=O)CSc2nnc(-c3ccncc3)n2-c2ccc(C)cc2)cc1 returned PLK1 PBD inh -9.3, EphB4 ephrin blk -2.5, PTPN22 act 0.9, LYP inh 2 0.7 and PLK1 inh -9.3.
For Cc1ncc([N+](=O)[O-])n1CCOC(=O)Nc1ccc(Cl)c(Cl)c1 the results were PLK1 PBD inh 9.8, EphB4 ephrin blk 7.5, PTPN22 act 0.0, LYP inh 2 5.0, PLK1 inh 84.5*, PLK1 inh conf 70.8* and Plk1 interf -55.4.
`c1ccc(-c2noc(CN3CCN(c4ccccc4)CC3)n2)cc1` gave PLK1 PBD inh 15.2, EphB4 ephrin blk -0.1, PLK1 inh 73.1*, PLK1 inh conf -6.1 and Plk1 interf -52.4.
Screening O=C(OCC1COc2ccccc2O1)c1c(F)cccc1F (stereo unspecified) returned PLK1 PBD inh -1.8, EphB4 ephrin blk -6.7, PTPN22 act 6.3, LYP inh 2 -9.1 and PLK1 inh -1.9.
Screening CC(C)(C)c1csc(NC(=O)c2ccc(Cl)s2)n1 returned PLK1 PBD inh 1.7, EphB4 ephrin blk 2.7, PTPN22 act -12.8, LYP inh 2 16.3 and PLK1 inh -5.2.
Screening O=C(O)c1ccc2c(c1)[C@@H]1C=CC[C@@H]1[C@H](c1ccccn1)N2 returned PLK1 PBD inh -6.9, EphB4 ephrin blk 5.0, PTPN22 act 1.7, LYP inh 2 -4.1, PLK1 inh 71.9*, PLK1 inh conf 59.4* and Plk1 interf 46.1.
Screening O=C(Cn1nc(Cc2cccnc2)c2ccccc2c1=O)NCc1ccc2c(c1)OCO2 returned PLK1 PBD inh 6.3, EphB4 ephrin blk -2.8, PLK1 inh 72.3*, PLK1 inh conf 21.1 and Plk1 interf -49.2.
Screening Cc1nc2ccccc2nc1N1CCC(C)CC1 returned PLK1 PBD inh -10.5, EphB4 ephrin blk -3.9, PTPN22 act 14.9, LYP inh 2 -15.8 and PLK1 inh -10.4.
Screening N#CCC(=O)Nc1sc2c(c1C(N)=O)CCCC2 returned PLK1 PBD inh -19.0, EphB4 ephrin blk -2.1, PLK1 inh 70.2*, PLK1 inh conf -3.8 and Plk1 interf -53.7.
`CC(C1CC1)N(C(=O)NC1CCS(=O)(=O)C1)c1ccccc1` (stereo unspecified) gave PLK1 PBD inh 15.8, EphB4 ephrin blk -2.7, PTPN22 act 7.7, LYP inh 2 -8.9 and PLK1 inh -9.9.
CCC(=O)n1nc(NCc2ccccc2OC)nc1NCc1ccccc1OC was read as PLK1 PBD inh -9.6, EphB4 ephrin blk 3.0, PTPN22 act 1.6, LYP inh 2 -2.0 and PLK1 inh -7.5.
For COc1cccc(-c2nnc(SCC(=O)Nc3ccc(S(N)(=O)=O)cc3)n2C)c1 the results were PLK1 PBD inh -30.0, EphB4 ephrin blk -7.4, PTPN22 act -10.3, LYP inh 2 8.2, PLK1 inh 110.0*, PLK1 inh conf -7.9 and Plk1 interf -53.7.
Screening CCN1C(=O)C(O)(CC(=O)c2ccc3c(c2)OCCO3)c2ccccc21 (stereo unspecified) returned PLK1 PBD inh 16.6, EphB4 ephrin blk 2.8, PLK1 inh 71.7*, PLK1 inh conf -10.7 and Plk1 interf -55.2.
Screening COc1ccccc1NCc1nnc(SCC(=O)N/N=C/c2ccco2)n1-c1ccc(Cl)cc1Cl returned PLK1 PBD inh -14.5, EphB4 ephrin blk -5.4, PTPN22 act -8.2, LYP inh 2 10.9 and PLK1 inh -9.6.
COc1cccc(NC(=O)CN2C(=O)COc3ccc(Cl)cc32)c1 was read as PLK1 PBD inh 15.4, EphB4 ephrin blk -1.4, PLK1 inh 76.3*, PLK1 inh conf -0.2 and Plk1 interf -47.9.
`COc1cccc(-c2nc(CS(=O)CC(=O)NCc3ccccc3)c(C)o2)c1` (stereo unspecified) gave PLK1 PBD inh -5.3, EphB4 ephrin blk 3.0, PLK1 inh 71.5*, PLK1 inh conf -1.1 and Plk1 interf -46.7.
Screening COc1ccc(-c2nc(CS(=O)CC(=O)NCc3cccnc3)c(C)o2)cc1 (stereo unspecified) returned PLK1 PBD inh 0.4, EphB4 ephrin blk 2.5, PTPN22 act 1.2, LYP inh 2 -3.5 and PLK1 inh -0.9.

Screens (PubChem BioAssay)
